According to the antibiotic and cytotoxicity screens of Wong et al. (2023):
Hit rate of the full screen: of about 39,000 compounds, about 3,300 (8.5%) were called active. The entries come from a sample that favours actives as a whole.

The compounds below were run on HepG2 (assay: cytotoxicity call (relative viability < 0.9)). Details: 10 µM.

| SMILES | cytotoxicity call |
| --- | --- |
| Cc1[nH]c2ccccc2c1CCN | inactive |
| Nc1ccc([As](=O)(O)O)cc1 | inactive |
| CCn1nc(-c2cccnc2)nc2c(=O)n(C)c(=O)nc1-2 | active |
| C1CN2CN3CCN(CN1C3)C2 | inactive |
| NC1(c2ccccc2F)CCCC1 | inactive |
| O=c1[nH]c2cc(N3CCNCC3)ccc2o1 | active |
| O=C(c1ccno1)N1C[C@@H]2CCN[C@@H]2C1 | inactive |
| C#CCO[C@H]1CN2CCC1CC2 | inactive |
| OC[C@H]1O[C@@H](Oc2c[nH]c3ccc(Br)c(Cl)c23)[C@H](O)[C@@H](O)[C@H]1O | inactive |
| CC(C)c1ccc2c(c1)[C@H](O)[C@H](N)CCO2 | inactive |
| COC(=O)[C@@]1(Cc2ccccc2N=[N+]=[N-])N=C(c2ccc(OCCCO)cc2)O[C@H]1c1ccccc1N=[N+]=[N-] | inactive |
| O[C@H]1[C@H](O)[C@@H](O)CO[C@H]1NCCc1ccccc1 | inactive |
| CN1CCCN(Cc2ccc(CN)cc2)CC1 | inactive |
| O=C(O)C(Cl)Cl | inactive |
| C[C@@H]1CN([C@@H](C)CO)C(=O)c2cc(NC(=O)Nc3ccccc3)ccc2O[C@@H](C)CCCCO[C@H]1CN(C)C(=O)Oc1ccccc1 | inactive |
| CCCC(=O)c1c(O)[nH]c(=O)[nH]c1=O | inactive |
| O=C(O)c1cc(Cl)ccc1Cl | inactive |
| CCn1cc(C(=O)[O-])c(=O)c2cc3c(cc21)OCO3.[K+] | inactive |
| COc1cc2c(c(OC)c1OC)-c1ccc(O)c(=O)cc1[C@H](N)CC2 | inactive |
| Nc1ccc(Cl)cc1Cl | inactive |
| O=[N+]([O-])c1ccc(N(CCO)CCO)c2c1no[n+]2[O-] | active |
| COC(=O)C[C@@H](CN)c1ccc(Cl)cc1 | inactive |

| SMILES | cytotoxicity call |
| --- | --- |
| O=C1NC2(CCNCC2)C[C@@H]1c1ccncc1 | inactive |
| O=C(NCc1ccccc1)[C@H]1C[C@H]2CNC[C@H]1O2 | inactive |
| Cl.NCC(CC(=O)O)c1ccc(Cl)cc1 (racemic) | inactive |
| c1ccc(N2CCNCC2)nc1 | inactive |
| COP(=S)(OC)Oc1ccc([N+](=O)[O-])cc1 | inactive |
| CN1CCN(Cc2ccc[nH]2)CC1 | inactive |
| N#C[C@H](O[C@@H]1O[C@H](CO)[C@@H](O)[C@H](O)[C@H]1O)c1ccc(O)cc1 | inactive |
| COCCCNC(=O)[C@@]1(Cc2ccccc2CN=[N+]=[N-])N=C(c2ccc(OCCCO)cc2)O[C@H]1c1ccccc1CN=[N+]=[N-] | active |
| NC(Cc1ccccc1)Cc1ccccc1 | inactive |
| CN1CCN(c2ccccc2CN)CC1 | inactive |
| C[C@@H](N)Cc1ccc(O)cc1 | inactive |
| NC1(c2cccc(Cl)c2)CC1 | inactive |
| O=C1[O][SbH]23[O]C(=O)C([O]2)C2[O][SbH]4([O]C(=O)C([O]4)C1[O]3)[O]C2=O | active |
| CCC(=O)CCCCC[C@@H]1NC(=O)[C@H]2CCCCN2C(=O)[C@H]([C@H](C)CC)NC(=O)[C@H](Cc2cn(OC)c3ccccc23)NC1=O | active |
| C[N+](C)(C)C[C@H]1CCC[C@@H]1O | inactive |
| c1nc(N2CCN3CCC[C@H]3C2)c2[nH]cnc2n1 | inactive |
| COC(=O)C[C@@H]1CC[C@H]2NC[C@H](O)COC[C@@H]2O1 | inactive |
| Cc1nc2c(=O)n(C)c(=O)nc-2n(C)n1 | active |
| C[C@H](CO)N1C[C@H](C)[C@H](CN(C)C(=O)Oc2ccccc2)OCc2ccccc2-c2c(n(C)c3ccccc23)C1=O | inactive |
| CCCCS(=O)(=O)N1C[C@H]2CNC[C@@H]2C1 | inactive |
| FC(F)(F)c1nnc(N2CCNCC2)s1 | inactive |
| C[C@@H]1CN([C@H](C)CO)C(=O)CCCn2nncc2CO[C@H]1CN(C)C(=O)Oc1cccc2ccccc12 | inactive |

| SMILES | cytotoxicity call |
| --- | --- |
| S=C=Nc1cccc(C2(N3CCCCC3)CCCCC2)c1 | active |
| C=CCN1CCC23c4c5ccc(O)c4OC2C(=O)CCC3(O)C1C5.Cl (centres undefined) | inactive |
| CCN1C[C@]23CNC[C@@H](C[C@H]2S1(=O)=O)O3 | inactive |
| CN1CC(=O)N(c2cccnc2)C[C@]12CCNC2 | inactive |
| CNC(=O)Oc1ccc2c(c1)[C@]1(C)CCN(C)[C@@H]1N2C.CNC(=O)Oc1ccc2c(c1)[C@]1(C)CCN(C)[C@@H]1N2C.O=S(=O)(O)O | inactive |
| CC(C)C[C@H]1C(=O)N2CCC[C@H]2[C@]2(O)O[C@](NC(=O)[C@@H]3C=C4c5cccc6[nH]c(Br)c(c56)C[C@H]4N(C)C3)(C(C)C)C(=O)N12 | inactive |
| N[C@@H](Cn1oc(=O)[nH]c1=O)C(=O)O | inactive |
| C[N+](C)(C)CC(=O)[O-].Cl | inactive |
| CNCC(=O)c1ccc(O)c(O)c1 | inactive |
| CC1OC(OC2C=C3CCC4C(CCC5(C)C(c6ccc(=O)oc6)CCC45O)C3(C)CC2)C(O)C(O)C1O (centres undefined) | active |
| C[C@H]1CN([C@@H](C)CO)C(=O)c2c(c3ccccc3n2C)-c2ccccc2CO[C@H]1CN(C)C(=O)Oc1ccccc1 | inactive |
| [N-]=[N+]=NCc1ccccc1C[C@]1(C(=O)N2CCOCC2)N=C(c2ccc(OCCCO)cc2)O[C@H]1c1ccccc1N=[N+]=[N-] | active |
| C[C@@H](CN)CC(=O)O | inactive |
| C=CCOC(=O)[C@@H]1[C@@H](C(=O)OC)N(C)[C@@H](c2ccccc2)[C@]12C(=O)Nc1ccc(I)cc12 | inactive |
| C[N+]1(C)C2CCC1CC(OC(=O)C(CO)c1ccccc1)C2.O=[N+]([O-])[O-] (centres undefined) | inactive |
| CCCCCCCCCCCCCCCC[n+]1ccccc1.[Cl-] | active |
| O=C(O)CC[N+](=O)[O-] | inactive |
| O=C([C@H]1CCCO1)N1CCCN2CCC[C@H]2C1 | inactive |
| O=C1NCC2(CNC2)O1 | inactive |
| C[C@@H](N)Cc1cccc(O)c1 | inactive |
